# A selection: hits, their analogues and other compounds. The true share with any hit is near 3.1%.
# TSG101-PTAP inh: blocks PTAP/TSG101 interaction to inhibit HIV-1 budding. Q99816. Fluorescence polarization, FITC-PTAP peptide / Tsg101 binding. Potency, µM (series often up to 115 µM), for the others: top-dose activity change, negative = inhibition, usual class: inhibitors. 340,000 tested, under 10 active. AID 493005; active = well fitted inhibition curve with a large enough effect in the main read-out, with a control signal flat, not every such curve was filed as active; inconclusive = small, poorly fitted or top-dose-only effect, or effect the other way, or a change in a side signal; inactive = no such curve, though single readings can be large or run the other way; also: potency is read from the fitted curve at half-maximal effect; % of control where 0% means no effect
#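 Compounds were pin-transferred onto Tsg101 binding domain (10 uM final) in HEPES pH 7.5 buffer, then FITC-PTAP peptide was added at 50 nM final. After 20 min at RT, polarization reported peptide displacement across a qHTS concentration series.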
# PLK1 PBD inh: blocks phosphopeptide binding to human PLK1 polo-box domain | P53350 | Plk1 PBD binding of FITC phosphopeptide, fluorescence polarization | Potency, µM, for the others: max response, negative = inhibition, actives largely listed as inhibitors | hit rate 2.8% among 360,000 | AID 720504; also: potency is read from the fitted curve at half-maximal effect; series mostly up to about 57 µM; % is scaled to controls: 0 for no effect and ±100 for the full control effect; nearly all actives have a fitted effect of over 65% in size
# uPA surface inh: inhibitors of cell surface uPA generation | cell surface uPA generation assay, qHTS | Potency, µM (highest dose often 38.3 µM), inactives show at the top dose activity change, negative = inhibition, hits mostly inhibitors | hit rate 0.31% among 330,000 | AID 540303; active = well fitted inhibition curve with a large enough effect; inconclusive = small, poorly fitted or top-dose-only effect; inactive = no such curve, though single readings can be large or run the other way; tested in mouse RAW 264.7 cells; also: potency is read from the fitted curve at half-maximal effect; % is scaled to controls: 0 for no effect and ±100 for the full control effect; nearly all actives have a fitted effect of over 55% in size
# VDR inh: blocks the human vitamin D receptor | P11473 | VDR-SRC2-3 peptide fluorescence polarization, 2 h | hit rate 0.93% among 400,000 | Potency, µM, without a hit: max response, negative = inhibition, most hits filed as inhibitors; also: potency is read from the fitted curve at half-maximal effect; % is scaled to controls: 0 for no effect and ±100 for the full control effect
# Target sequence (P11473 whole entry, looked up): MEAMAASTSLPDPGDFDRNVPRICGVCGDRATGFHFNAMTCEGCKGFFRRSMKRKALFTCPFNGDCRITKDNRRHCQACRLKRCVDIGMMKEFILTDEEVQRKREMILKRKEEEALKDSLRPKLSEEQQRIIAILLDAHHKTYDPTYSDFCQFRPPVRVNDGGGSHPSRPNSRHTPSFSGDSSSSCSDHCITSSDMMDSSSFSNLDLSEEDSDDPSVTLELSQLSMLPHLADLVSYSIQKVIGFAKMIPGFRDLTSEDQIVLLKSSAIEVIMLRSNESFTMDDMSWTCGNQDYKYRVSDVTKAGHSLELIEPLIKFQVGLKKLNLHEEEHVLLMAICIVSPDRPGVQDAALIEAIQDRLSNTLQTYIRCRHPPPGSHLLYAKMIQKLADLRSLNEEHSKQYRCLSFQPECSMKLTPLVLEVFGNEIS
#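 The screen uses fluorescence polarization to detect compounds that interfere with recruitment of the SRC2-3 coactivator peptide to VDR; plates are read after 2 h at room temperature.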
# TSHR antag: blocks TSH signaling through the human TSH receptor | activity change, negative = inhibition, % at 11.5 µM | TSHR-expressing cells, TSH-stimulated cAMP HTRF, 2 h; hits give low values | hit rate 0.2% among 330,000 | P16473;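 active = activity change below a set negative limit, meaning inhibition stronger than a set level, cut at about -70% in these data; inconclusive = activity change between two set negative limits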; also: % is scaled to controls: 0 for no effect and ±100 for the full control effect
#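 TSHR-expressing cells were treated with compounds, then stimulated with TSH at EC80 (4nM final) for 2 hours at 37 deg C. Cellular cAMP was measured by HTRF competition between lysate cAMP and cAMP-d2 for a cryptate-labelled anti-cAMP antibody.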
# * = called active by the depositor; ? = inconclusive; / = no result shown; ! = a repeat was not active. Unless noted, calls follow the shape of the dose curve; as a rule, active = well fitted curve in the direction sought with a large enough effect; inconclusive = small, poorly fitted or top-dose-only effect, or another doubt; inactive = no such curve, though single readings can be large; an effect the other way counts as inactive or inconclusive.
SMILES,TSG101-PTAP inh,PLK1 PBD inh,uPA surface inh,VDR inh,TSHR antag
CN[C@@H](Cc1c[nH]c2ccccc12)C(=O)O,/,/,/,-2%,/
Cc1cc(C)cc(N2C(=O)NC(=O)/C(=C\C=C\c3ccco3)C2=O)c1,1%,1.7µM*,-13%,-22%,6
CC[N+](C)(CC)CCCCOc1ccc2c(c1)C(=O)c1cc(OCCCC[N+](C)(CC)CC)ccc1-2,-5%,11µM*,?,-16%,-27
CCOC(=O)[C@]12Cc3cc(OC)ccc3[C@H]1N(C(C)C)C(=O)c1cc(OC)ccc12,/,8.4µM*,/,/,/
CC(=O)[C@@H]1CC[C@H]2[C@@H]3CC[C@@H]4CC(=O)CC[C@]4(C)[C@H]3CC[C@]12C,/,/,/,50µM*,/
Cn1nc([N+](=O)[O-])nc1Sc1cccc2cccnc12,-2%,17µM*,?,-19%,6
O=CN1CCCCC1C1CC[C@H]2CCCCN2C1 (some centres undefined),/,/,/,-4%,/
Cc1ccc(S(=O)(=O)Nc2ccc3c(c2)CC(=O)N([C@H](C)CO)C[C@@H](C)[C@H](CN(C)S(=O)(=O)c2ccccc2)O3)cc1,-9%,21µM*,-8%,?,-8
C=CCN1C(=O)NC(=O)/C(=C/c2ccoc2)C1=O,-2%,8.4µM*,1%,-12%,30
COc1ccc(C(C)=O)cc1Cc1c(O)[nH]c(=S)[nH]c1=O,0%,?,13%,?,-6
Oc1ccc(Cl)c(Cl)c1,-2%,1%,-4%,-1%,20
Cc1ccc(/C=C2/C(=O)NC(=O)N(C)C2=O)cc1,-3%,11µM*,1%,-9%,16
O=S(=O)(c1ccc(Cl)cc1)c1cc(Cl)c(Cl)cc1Cl,/,/,/,-14%,/
O=C1NC(=O)C(Nc2ccccc2)C(=O)N1,1%,-25%,-1%,25µM*,/
CC(C)c1ccc(N2C(=O)CC(=O)NC2=O)cc1,-4%,-17%,5%,-14%,-2
N#CC(O[C@@H]1OC(COC2OC(CO)C(O)C(O)[C@@H]2O)C(O)C(O)C1O)c1ccccc1 (some centres undefined),/,/,/,-2%,/
CN(C)c1ccc(C=C(C#N)C#N)cc1,-6%,-16%,6%,-2%,-15
N[C@H](CCP(=O)(O)O)C(=O)O,/,/,/,-2%,/
Cn1c(O)c(C(=Nc2ccccc2)SCc2ccc(Cl)cc2)c(=O)n(C)c1=O,0%,27µM*,?,?,-30
CCOC(=O)N(c1ccccc1)P1(=S)OCCO1,-1%,12µM*,3%,79µM*,2
c1cc(CN2CC3(CCNCC3)C2)ccn1,/,/,/,-15%,/
Cc1ccc(-c2nc3c(=O)n(C)c(=O)nc-3n(C)n2)cc1,/,/,/,-25%,/
NCC(O)c1cc(O)c(O)cc1F (centres undefined),-12%,1%,26%,28µM*!,-19
CCCCC/C=C\C/C=C\C/C=C\C/C=C\CCCC(=O)OC(CO)CO,/,/,/,35µM*!,/
Fc1ccc(C(OCCN2CCN(C/C=C/c3ccccc3)CC2)c2ccc(F)cc2)cc1,/,/,/,-17%,/
CCN1C(=O)NC(=O)/C(=C\c2ccc(N3CCOCC3)cc2OC)C1=O,/,/,/,/,9

# Assay outcomes: PubChem, National Center for Advancing Translational Sciences (NCATS)
